# PMC7862700, “An all-to-all approach to the identification of sequence-specific readers for epigenetic DNA modifications on cytosine”
# What was measured:
# Test in all cases: DAPPL (digital affinity profiling via proximity ligation, sequencing); 10 mM Tris-HCl pH 7.5, 50 mM NaCl, 1 mM DTT, 4% glycerol, room temperature, 30 min; GST-TFs on glutathione beads, 16-mer random dsDNA library, 0.1% formaldehyde crosslink after washing; high values mean tight binding
# HSF1 = HSF1 (Homo sapiens, UniProt Q00613 1-529); conditions: protein: recombinant; tags: N-terminal GST; chain copies: 3; dsDNA, one strand shown
# Summary of the method: (§1)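 Binding signal is each hexamer's read frequency for a factor divided by its frequency in the tag-only sample. The factors were GST-fused human transcription factors from yeast, captured on glutathione beads, DNA-barcoded and pooled with that sample. Pools were incubated with 200 nmole of a random double-stranded 16-mer DNA library in Tris/NaCl/DTT/glycerol buffer at room temperature for 30 min, then washed, crosslinked with 0.1% formaldehyde, proximity-ligated with BsaI/T4 ligase (1 h, 37 °C), PCR-amplified and sequenced on an Illumina NextSeq500.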
# ETV2 = target: T1, ETV2 (Homo sapiens, UniProt O00321 1-342); conditions: protein: recombinant; tags: N-terminal GST; dsDNA, one strand shown
# T1 sequence: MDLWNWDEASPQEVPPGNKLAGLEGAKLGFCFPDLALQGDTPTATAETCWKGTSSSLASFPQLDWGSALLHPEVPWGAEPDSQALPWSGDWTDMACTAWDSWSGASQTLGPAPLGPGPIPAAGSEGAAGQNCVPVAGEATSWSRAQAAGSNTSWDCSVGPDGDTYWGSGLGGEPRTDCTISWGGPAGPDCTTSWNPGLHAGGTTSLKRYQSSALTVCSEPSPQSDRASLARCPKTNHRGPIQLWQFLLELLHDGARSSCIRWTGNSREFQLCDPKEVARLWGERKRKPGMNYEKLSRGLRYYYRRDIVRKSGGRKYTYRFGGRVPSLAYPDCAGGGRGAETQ
# Summary of the method: as §1
# CRX = CRX (Homo sapiens, UniProt O43186 1-299); conditions: protein: recombinant; tags: N-terminal GST; dsDNA, one strand shown
# Summary of the method: as §1
# SPDEF = target: T2, SPDEF (Homo sapiens, UniProt O95238 1-335); conditions: protein: recombinant; tags: N-terminal GST; dsDNA, one strand shown
# T2 sequence: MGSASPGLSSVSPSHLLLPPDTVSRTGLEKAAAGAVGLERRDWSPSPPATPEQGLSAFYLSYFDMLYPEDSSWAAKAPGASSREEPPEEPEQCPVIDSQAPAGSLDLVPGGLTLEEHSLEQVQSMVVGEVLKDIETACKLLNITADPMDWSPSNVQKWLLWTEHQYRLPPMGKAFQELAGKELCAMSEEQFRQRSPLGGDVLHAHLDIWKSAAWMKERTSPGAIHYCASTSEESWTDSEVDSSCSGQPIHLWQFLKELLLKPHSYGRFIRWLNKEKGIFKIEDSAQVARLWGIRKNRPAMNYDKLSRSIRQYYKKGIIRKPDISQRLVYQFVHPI
# Summary of the method: as §1
# SPI1 = SPI1 (Homo sapiens, UniProt P17947 1-270); conditions: protein: recombinant; tags: N-terminal GST; dsDNA, one strand shown
# Summary of the method: as §1
# ELF3 = target: T3, ELF3 (Homo sapiens, UniProt P78545 1-371); conditions: protein: recombinant; tags: N-terminal GST; dsDNA, one strand shown
# T3 sequence: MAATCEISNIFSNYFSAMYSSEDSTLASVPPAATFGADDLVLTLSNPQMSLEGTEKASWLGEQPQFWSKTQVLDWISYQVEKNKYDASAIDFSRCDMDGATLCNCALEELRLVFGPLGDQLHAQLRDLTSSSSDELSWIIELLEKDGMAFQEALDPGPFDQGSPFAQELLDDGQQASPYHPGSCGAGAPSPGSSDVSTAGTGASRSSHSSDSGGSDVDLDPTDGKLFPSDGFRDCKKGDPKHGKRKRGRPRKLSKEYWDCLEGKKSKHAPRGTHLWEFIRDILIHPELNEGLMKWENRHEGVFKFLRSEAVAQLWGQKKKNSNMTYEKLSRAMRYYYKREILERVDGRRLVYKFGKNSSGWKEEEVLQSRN
# Summary of the method: as §1
# ELK1 = target: T4, ELK1 (Homo sapiens, UniProt P19419 1-428); conditions: protein: recombinant; tags: N-terminal GST; dsDNA, one strand shown
# T4 sequence: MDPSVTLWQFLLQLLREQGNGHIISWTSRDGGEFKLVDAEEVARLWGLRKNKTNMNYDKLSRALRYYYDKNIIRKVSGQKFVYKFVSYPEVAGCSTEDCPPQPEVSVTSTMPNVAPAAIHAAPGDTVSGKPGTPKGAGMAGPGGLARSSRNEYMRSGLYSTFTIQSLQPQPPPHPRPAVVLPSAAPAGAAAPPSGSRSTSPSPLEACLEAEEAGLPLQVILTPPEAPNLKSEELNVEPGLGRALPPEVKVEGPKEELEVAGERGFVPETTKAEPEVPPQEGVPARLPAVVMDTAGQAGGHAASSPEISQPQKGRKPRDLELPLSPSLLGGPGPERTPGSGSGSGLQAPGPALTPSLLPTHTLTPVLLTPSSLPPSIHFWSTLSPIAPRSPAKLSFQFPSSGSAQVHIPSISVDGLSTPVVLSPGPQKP
# Summary of the method: as §1
# EHF = target: T5, EHF (Homo sapiens, UniProt Q9NZC4 1-300); conditions: protein: recombinant; tags: N-terminal GST; dsDNA, one strand shown
# T5 sequence: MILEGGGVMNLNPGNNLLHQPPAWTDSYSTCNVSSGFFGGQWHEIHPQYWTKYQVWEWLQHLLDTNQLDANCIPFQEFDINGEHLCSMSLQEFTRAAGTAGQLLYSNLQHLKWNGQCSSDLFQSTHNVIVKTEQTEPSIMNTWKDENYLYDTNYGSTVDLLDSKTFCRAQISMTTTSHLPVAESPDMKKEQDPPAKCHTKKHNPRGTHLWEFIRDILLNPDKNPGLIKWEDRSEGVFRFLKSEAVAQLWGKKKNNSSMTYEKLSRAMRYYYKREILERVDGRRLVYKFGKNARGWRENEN
# Summary of the method: as §1
# SPIB = SPIB (Homo sapiens, UniProt Q01892 1-262); conditions: protein: recombinant; tags: N-terminal GST; dsDNA, one strand shown
# Summary of the method: as §1
# ETV3L = target: T6, ETV3L (Homo sapiens, UniProt Q6ZN32 1-361); conditions: protein: recombinant; tags: N-terminal GST; dsDNA, one strand shown
# T6 sequence: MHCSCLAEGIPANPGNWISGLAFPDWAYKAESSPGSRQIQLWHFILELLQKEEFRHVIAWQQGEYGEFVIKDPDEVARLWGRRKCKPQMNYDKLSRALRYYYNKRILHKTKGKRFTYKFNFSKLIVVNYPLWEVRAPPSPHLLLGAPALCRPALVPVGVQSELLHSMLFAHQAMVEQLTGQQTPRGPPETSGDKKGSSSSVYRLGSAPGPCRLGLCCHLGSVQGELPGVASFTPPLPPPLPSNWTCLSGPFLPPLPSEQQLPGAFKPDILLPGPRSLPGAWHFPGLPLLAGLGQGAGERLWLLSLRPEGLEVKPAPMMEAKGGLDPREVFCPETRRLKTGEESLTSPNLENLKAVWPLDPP
# Summary of the method: as §1
# ETV6 = ETV6 (Homo sapiens, UniProt P41212 1-452); conditions: protein: recombinant; tags: N-terminal GST; dsDNA, one strand shown
# Summary of the method: as §1
# Chain of HSF1 (Q00613 whole entry, the tested form may be a part): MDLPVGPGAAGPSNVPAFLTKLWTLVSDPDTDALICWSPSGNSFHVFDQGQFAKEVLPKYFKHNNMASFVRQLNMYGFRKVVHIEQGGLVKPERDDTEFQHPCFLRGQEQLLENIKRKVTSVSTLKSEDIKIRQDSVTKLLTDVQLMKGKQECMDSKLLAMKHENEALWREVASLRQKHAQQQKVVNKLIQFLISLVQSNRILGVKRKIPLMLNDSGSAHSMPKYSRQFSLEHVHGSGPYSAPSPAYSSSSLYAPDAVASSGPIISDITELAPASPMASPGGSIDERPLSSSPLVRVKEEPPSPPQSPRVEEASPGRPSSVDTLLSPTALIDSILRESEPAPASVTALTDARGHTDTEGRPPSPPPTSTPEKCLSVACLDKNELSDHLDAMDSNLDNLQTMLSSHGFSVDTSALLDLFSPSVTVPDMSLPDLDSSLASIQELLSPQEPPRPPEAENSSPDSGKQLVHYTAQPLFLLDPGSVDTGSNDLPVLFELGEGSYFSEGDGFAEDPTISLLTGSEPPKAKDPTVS
# Chain of CRX (O43186 whole entry): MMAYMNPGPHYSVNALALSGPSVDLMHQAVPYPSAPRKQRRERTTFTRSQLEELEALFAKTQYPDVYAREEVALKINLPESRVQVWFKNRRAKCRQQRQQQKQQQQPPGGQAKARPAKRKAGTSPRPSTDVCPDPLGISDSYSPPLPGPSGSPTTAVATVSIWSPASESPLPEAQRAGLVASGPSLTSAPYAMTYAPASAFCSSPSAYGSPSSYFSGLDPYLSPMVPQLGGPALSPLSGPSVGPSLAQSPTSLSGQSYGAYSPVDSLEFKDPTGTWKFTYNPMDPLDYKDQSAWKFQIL
# Chain of ETV6 (P41212 whole entry): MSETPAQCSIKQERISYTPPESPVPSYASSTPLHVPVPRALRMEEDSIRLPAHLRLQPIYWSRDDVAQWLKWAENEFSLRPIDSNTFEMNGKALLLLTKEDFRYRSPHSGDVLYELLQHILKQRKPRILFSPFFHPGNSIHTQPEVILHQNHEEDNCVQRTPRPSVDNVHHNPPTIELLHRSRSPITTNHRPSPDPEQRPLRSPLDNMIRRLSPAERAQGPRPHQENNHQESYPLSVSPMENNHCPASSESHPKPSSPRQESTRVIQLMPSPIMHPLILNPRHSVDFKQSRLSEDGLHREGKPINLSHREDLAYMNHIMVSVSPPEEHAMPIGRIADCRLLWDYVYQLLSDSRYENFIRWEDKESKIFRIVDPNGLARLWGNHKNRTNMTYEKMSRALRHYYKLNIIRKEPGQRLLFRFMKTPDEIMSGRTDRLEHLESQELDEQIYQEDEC
# Chain of SPIB (Q01892 whole entry): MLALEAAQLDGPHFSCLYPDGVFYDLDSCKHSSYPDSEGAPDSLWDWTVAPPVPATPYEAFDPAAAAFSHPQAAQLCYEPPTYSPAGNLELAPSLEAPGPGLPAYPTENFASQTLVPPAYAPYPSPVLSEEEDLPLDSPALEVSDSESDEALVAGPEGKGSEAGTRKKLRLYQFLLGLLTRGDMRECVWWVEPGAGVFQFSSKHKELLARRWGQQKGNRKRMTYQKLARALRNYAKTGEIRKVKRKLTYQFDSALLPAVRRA
sequence,measurement,setting,value
CAGATC,binding signal,HSF1,"1.09 fold enrichment (6-mer frequency, TF over GST control)"
same,binding signal,ETV2,"1.02 fold enrichment (6-mer frequency, TF over GST control)"
same,binding signal,CRX,"1.13 fold enrichment (6-mer frequency, TF over GST control)"
same,binding signal,SPDEF,"1.07 fold enrichment (6-mer frequency, TF over GST control)"
GTAGAA,binding signal,SPI1,"1.01 fold enrichment (6-mer frequency, TF over GST control)"
same,binding signal,HSF1,"1.47 fold enrichment (6-mer frequency, TF over GST control)"
same,binding signal,ELF3,"1.06 fold enrichment (6-mer frequency, TF over GST control)"
GAATGG,binding signal,ELK1,"1 fold enrichment (6-mer frequency, TF over GST control)"
same,binding signal,EHF,"1.02 fold enrichment (6-mer frequency, TF over GST control)"
same,binding signal,SPIB,"1.06 fold enrichment (6-mer frequency, TF over GST control)"
same,binding signal,HSF1,"1.07 fold enrichment (6-mer frequency, TF over GST control)"
same,binding signal,ETV2,"1.1 fold enrichment (6-mer frequency, TF over GST control)"
same,binding signal,ETV3L,"1.01 fold enrichment (6-mer frequency, TF over GST control)"
same,binding signal,ETV6,"1.04 fold enrichment (6-mer frequency, TF over GST control)"
